In the supplement of paper PMC10849652 one finds log2 fold change data, which are given here for 36 targets.

Of roughly 7,900 targets only a part is listed; those with a hit were picked by preference. About 0.6% of all pairs of compound and target were hits.

Sequence of UniProt O43156 (O43156 whole entry, looked up): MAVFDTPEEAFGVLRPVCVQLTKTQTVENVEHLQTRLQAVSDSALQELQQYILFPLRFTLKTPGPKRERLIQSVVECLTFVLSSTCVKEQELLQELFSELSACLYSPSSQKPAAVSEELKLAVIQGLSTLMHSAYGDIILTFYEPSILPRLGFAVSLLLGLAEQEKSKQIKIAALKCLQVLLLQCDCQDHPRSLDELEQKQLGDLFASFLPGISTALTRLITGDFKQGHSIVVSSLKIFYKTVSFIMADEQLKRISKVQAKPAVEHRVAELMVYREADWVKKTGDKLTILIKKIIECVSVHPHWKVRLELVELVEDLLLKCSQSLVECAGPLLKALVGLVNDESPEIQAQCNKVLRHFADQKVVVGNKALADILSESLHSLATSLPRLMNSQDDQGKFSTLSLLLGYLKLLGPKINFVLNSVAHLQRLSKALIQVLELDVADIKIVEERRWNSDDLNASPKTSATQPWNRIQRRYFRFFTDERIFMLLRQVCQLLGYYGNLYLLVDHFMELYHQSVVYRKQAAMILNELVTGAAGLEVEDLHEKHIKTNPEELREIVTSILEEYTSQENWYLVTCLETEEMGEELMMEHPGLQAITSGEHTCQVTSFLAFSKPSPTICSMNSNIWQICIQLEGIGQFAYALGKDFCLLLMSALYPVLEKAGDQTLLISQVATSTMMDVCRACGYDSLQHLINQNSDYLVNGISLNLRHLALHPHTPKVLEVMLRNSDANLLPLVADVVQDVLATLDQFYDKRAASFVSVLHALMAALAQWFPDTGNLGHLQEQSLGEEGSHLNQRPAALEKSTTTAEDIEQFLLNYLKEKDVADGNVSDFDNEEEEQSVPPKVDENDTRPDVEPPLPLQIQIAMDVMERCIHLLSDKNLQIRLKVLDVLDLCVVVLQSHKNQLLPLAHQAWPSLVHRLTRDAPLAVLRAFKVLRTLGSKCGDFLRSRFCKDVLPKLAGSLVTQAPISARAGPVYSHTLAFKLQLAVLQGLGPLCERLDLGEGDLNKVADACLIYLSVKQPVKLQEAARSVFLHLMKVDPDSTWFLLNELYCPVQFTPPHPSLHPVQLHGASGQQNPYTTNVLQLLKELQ
Sequence of UniProt Q8N1B4 (Q8N1B4 whole entry, looked up): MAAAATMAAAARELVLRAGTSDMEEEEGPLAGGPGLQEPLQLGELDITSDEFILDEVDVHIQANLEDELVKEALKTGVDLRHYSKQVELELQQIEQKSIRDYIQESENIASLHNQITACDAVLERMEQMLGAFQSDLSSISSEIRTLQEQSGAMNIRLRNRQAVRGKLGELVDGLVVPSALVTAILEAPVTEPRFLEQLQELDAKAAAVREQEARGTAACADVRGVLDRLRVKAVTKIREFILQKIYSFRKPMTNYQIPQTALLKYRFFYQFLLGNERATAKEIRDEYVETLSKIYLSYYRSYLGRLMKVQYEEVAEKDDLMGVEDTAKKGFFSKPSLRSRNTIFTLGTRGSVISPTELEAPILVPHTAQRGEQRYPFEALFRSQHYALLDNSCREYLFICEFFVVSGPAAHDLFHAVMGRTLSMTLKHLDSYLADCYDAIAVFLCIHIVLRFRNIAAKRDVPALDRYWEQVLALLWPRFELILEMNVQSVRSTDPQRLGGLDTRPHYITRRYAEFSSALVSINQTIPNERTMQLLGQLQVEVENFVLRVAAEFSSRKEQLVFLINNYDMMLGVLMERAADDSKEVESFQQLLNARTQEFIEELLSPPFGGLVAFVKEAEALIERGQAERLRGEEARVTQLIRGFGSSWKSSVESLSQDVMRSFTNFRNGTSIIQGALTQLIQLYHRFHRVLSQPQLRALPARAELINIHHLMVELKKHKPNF
Sequence of UniProt P54578 (P54578 whole entry, looked up): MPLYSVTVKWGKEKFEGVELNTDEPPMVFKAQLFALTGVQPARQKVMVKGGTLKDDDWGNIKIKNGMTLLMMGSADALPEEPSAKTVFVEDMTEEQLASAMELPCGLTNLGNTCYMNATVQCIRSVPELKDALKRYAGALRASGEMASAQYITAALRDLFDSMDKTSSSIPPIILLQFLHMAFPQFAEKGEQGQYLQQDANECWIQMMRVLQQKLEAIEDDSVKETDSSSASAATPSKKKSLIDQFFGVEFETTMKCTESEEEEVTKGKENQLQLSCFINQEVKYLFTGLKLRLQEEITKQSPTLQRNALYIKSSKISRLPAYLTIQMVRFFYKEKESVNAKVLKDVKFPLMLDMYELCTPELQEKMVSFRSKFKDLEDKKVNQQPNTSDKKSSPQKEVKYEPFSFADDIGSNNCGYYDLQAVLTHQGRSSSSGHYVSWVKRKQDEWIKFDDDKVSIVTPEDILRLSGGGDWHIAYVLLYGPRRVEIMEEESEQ
Sequence of UniProt Q9Y5K5 (Q9Y5K5 whole entry, looked up): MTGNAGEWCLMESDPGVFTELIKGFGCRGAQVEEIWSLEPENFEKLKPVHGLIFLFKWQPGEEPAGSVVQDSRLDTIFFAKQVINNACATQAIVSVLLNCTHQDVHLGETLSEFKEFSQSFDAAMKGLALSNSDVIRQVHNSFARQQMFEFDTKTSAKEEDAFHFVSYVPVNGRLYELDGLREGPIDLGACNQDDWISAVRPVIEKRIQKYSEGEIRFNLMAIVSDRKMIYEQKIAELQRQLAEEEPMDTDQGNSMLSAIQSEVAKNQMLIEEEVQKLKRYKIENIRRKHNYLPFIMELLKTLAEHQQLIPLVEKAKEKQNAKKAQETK
Sequence of UniProt Q8IZ69 (Q8IZ69 whole entry, looked up): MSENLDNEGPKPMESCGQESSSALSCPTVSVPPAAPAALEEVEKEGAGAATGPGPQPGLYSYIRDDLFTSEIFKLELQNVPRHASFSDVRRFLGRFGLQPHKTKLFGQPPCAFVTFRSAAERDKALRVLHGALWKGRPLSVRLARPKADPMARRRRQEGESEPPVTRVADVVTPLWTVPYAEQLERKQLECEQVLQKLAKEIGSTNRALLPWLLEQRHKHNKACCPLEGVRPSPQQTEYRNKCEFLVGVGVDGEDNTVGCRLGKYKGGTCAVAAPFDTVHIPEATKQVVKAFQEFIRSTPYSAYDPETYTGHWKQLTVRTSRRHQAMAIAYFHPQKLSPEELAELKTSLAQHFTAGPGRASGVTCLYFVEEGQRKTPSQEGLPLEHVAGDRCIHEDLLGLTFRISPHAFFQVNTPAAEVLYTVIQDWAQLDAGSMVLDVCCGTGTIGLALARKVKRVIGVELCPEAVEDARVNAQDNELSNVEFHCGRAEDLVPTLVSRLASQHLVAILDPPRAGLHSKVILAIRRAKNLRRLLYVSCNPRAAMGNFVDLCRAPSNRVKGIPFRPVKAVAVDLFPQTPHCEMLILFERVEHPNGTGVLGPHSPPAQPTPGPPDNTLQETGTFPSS
Sequence of UniProt Q15629 (Q15629 whole entry, looked up): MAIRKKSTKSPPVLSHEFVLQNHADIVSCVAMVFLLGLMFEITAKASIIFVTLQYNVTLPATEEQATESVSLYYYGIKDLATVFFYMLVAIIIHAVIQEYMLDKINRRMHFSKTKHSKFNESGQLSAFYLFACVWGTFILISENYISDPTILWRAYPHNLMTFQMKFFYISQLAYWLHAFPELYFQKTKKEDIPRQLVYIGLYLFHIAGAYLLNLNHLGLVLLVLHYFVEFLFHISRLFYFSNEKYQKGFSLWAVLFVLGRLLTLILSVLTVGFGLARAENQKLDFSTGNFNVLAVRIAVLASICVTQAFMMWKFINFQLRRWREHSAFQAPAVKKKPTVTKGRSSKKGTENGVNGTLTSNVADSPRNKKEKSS
Sequence of UniProt P0CG48 (P0CG48 whole entry, looked up): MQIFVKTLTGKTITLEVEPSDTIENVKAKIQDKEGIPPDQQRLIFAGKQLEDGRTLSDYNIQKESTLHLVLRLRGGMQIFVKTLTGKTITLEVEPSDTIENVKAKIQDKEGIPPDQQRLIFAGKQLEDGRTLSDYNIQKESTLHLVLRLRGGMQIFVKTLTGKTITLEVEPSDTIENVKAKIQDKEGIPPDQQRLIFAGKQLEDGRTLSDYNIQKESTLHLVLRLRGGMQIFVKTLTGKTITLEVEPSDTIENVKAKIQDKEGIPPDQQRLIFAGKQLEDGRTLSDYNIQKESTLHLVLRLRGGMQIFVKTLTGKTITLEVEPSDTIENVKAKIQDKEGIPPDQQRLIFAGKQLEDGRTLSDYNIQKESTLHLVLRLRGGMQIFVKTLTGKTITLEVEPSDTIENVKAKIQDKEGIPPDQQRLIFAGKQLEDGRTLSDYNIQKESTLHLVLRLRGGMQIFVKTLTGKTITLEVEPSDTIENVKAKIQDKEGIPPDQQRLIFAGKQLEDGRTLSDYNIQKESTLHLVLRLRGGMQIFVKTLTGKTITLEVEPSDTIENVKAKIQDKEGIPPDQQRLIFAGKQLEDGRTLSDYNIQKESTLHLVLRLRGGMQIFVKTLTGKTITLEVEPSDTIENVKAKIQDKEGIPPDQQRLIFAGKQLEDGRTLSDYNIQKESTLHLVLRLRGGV
Sequence of UniProt Q96HV5 (Q96HV5 whole entry, looked up): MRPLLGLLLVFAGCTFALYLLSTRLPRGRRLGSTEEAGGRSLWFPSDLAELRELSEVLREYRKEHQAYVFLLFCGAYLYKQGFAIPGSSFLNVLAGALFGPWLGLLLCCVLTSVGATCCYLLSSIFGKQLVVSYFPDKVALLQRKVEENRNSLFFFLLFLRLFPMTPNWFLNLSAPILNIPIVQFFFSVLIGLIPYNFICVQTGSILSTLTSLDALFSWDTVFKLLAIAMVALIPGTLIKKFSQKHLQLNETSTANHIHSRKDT
Sequence of UniProt Q7Z6J8 (Q7Z6J8 whole entry, looked up): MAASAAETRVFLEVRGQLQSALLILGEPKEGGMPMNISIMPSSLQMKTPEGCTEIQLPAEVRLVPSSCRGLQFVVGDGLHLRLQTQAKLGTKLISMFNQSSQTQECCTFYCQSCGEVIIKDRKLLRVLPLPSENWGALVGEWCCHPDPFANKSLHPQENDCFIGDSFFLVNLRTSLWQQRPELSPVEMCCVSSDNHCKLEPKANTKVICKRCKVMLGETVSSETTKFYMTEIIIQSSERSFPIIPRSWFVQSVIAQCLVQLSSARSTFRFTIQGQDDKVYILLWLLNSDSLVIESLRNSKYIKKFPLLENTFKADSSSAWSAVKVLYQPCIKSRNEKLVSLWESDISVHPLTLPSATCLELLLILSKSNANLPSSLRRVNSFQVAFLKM

Compound in the first assay: C1=CC2=NC=CN=C2C=C1/C=C/3\C(=O)NC(=O)S3
The experiment in a line: log2 fold change, soluble protein after heating vs DMSO (PISA); higher = thermal stabilisation; K562 cells, 10 uM, 30 min; active = over 0.2 and 3.5 SD of the protein, either way, in both replicates (recomputed). The method, boiled down: (§1)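 Thermal stability values are relative to control samples and come from duplicates. They are expressed as log2 fold changes. For measurement, K562 cells (2×10^6 cells/mL) received 10 μM compound for 30 min, and aliquots were heated for 3 min over 48°C-58°C, pooled, and extracted at 4°C in PBS with 0.5% NP-40. Soluble protein, the supernatant after 21,000xg for 90 min, was quantified by TMTpro 16plex LC-MS/MS with equalised channel sums.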
For the target VPS72 isoform 2 (UniProt Q15906), the log2 fold change was -0.094 (inactive).

In the case of UBE2J1 (UniProt Q9Y385), the log2 fold change is 0.054 (inactive).

For WDR43 (UniProt Q15061), the log2 fold change is 0.015 (inactive).

On to UCHL5 isoform 3 (UniProt Q9Y5K5), for which the log2 fold change was 0.125 (inactive).

As to TMEM161A (UniProt Q9NX61), the log2 fold change is 0.001 (inactive).

For the target VPS50 (UniProt Q96JG6), the log2 fold change is 0.025 (inactive).

As for XRCC6 (UniProt P12956), the log2 fold change is 0.031 (inactive).

For WRB (UniProt O00258), the log2 fold change was 0.069 (inactive).

TMEM214 (UniProt Q6NUQ4): the log2 fold change is 0.017 (inactive).

For TOM1 isoform 2 (UniProt O60784), the log2 fold change is -0.016 (inactive).

Consider UBE3D (UniProt Q7Z6J8), for which the log2 fold change is -0.076 (inactive).

On to TOE1 (UniProt Q96GM8), for which the log2 fold change is 0.005 (inactive).

Regarding TRMT2A (UniProt Q8IZ69), the log2 fold change is -0.009 (inactive).

As for VAMP7 (UniProt P51809), the log2 fold change was 0.007 (inactive).

On to VTA1 (UniProt Q9NP79), for which the log2 fold change was 0.025 (inactive).

On to VPS41 (UniProt P49754), for which the log2 fold change is 0.056 (inactive).

Take TMEM208 (UniProt Q9BTX3): the log2 fold change was 0.011 (inactive).

With USP14 (UniProt P54578), the log2 fold change was 0 (inactive).

Take TRIM4 (UniProt Q9C037): the log2 fold change is -0.01 (inactive).

TMEM41A (UniProt Q96HV5): the log2 fold change was 0.037 (inactive).

As to TRAM1 (UniProt Q15629), the log2 fold change is 0.065 (inactive).

Regarding USP15 (UniProt Q9Y4E8), the log2 fold change is 0.031 (inactive).

TNNC2 (UniProt P02585): the log2 fold change is 0.026 (inactive).

VPS52 (UniProt Q8N1B4): the log2 fold change is 0.031 (inactive).

With TRAPPC6B (UniProt Q86SZ2), the log2 fold change was -0.006 (inactive).

Regarding WDR7 (UniProt Q9Y4E6), the log2 fold change is -0.001 (inactive).

Consider TMEM189-UBE2V1 (UniProt I3L0A0), for which the log2 fold change is -0.047 (inactive).

Take TTI1 (UniProt O43156): the log2 fold change was 0.028 (inactive).

For WASHC2A (UniProt Q641Q2), the log2 fold change is 0.058 (inactive).

Regarding TSG101 (UniProt Q99816), the log2 fold change was 0.004 (inactive).

For TRMT10A (UniProt Q8TBZ6), the log2 fold change is 0.02 (inactive).

As for WARS2 (UniProt Q9UGM6), the log2 fold change was 0.006 (inactive).

Regarding UBE2Q1 (UniProt Q7Z7E8), the log2 fold change was 0.061 (inactive).

VPS53 isoform 4 (UniProt Q5VIR6): the log2 fold change is 0.048 (inactive).

With TOM1L1 (UniProt O75674), the log2 fold change is 0.037 (inactive).

For the target UBC (UniProt P0CG48), the log2 fold change was -0.044 (inactive).

Compound in another assay: C1=CC=C(C=C1)C2=NC(=C(N2)C3=CC=NC=C3)C4=CC(=C(C=C4)Cl)O
The assay is described as above. The method, boiled down:
as §1
For VPS72 isoform 2 (UniProt Q15906), the log2 fold change was -0.054 (inactive).

As for UBE2J1 (UniProt Q9Y385), the log2 fold change is 0.043 (inactive).

As to WDR43 (UniProt Q15061), the log2 fold change was -0.008 (inactive).

UCHL5 isoform 3 (UniProt Q9Y5K5): the log2 fold change was -0.11 (inactive).

Regarding TMEM161A (UniProt Q9NX61), the log2 fold change is 0.029 (inactive).

Turning to VPS50 (UniProt Q96JG6), the log2 fold change was 0.023 (inactive).

With XRCC6 (UniProt P12956), the log2 fold change was -0.023 (inactive).

Take WRB (UniProt O00258): the log2 fold change is 0.019 (inactive).

With TMEM214 (UniProt Q6NUQ4), the log2 fold change is -0.044 (inactive).

Regarding TOM1 isoform 2 (UniProt O60784), the log2 fold change is -0.053 (inactive).

In the case of UBE3D (UniProt Q7Z6J8), the log2 fold change was 0.013 (inactive).

On to TOE1 (UniProt Q96GM8), for which the log2 fold change was -0.05 (inactive).

As for TRMT2A (UniProt Q8IZ69), the log2 fold change is -0.026 (inactive).

Turning to VAMP7 (UniProt P51809), the log2 fold change is 0.065 (inactive).

For VTA1 (UniProt Q9NP79), the log2 fold change was -0.02 (inactive).

As to VPS41 (UniProt P49754), the log2 fold change is 0.004 (inactive).

TMEM208 (UniProt Q9BTX3): the log2 fold change was -0.054 (inactive).

On to USP14 (UniProt P54578), for which the log2 fold change was 0.02 (inactive).

Regarding TRIM4 (UniProt Q9C037), the log2 fold change was -0.029 (inactive).

Consider TMEM41A (UniProt Q96HV5), for which the log2 fold change was -0.04 (inactive).

With TRAM1 (UniProt Q15629), the log2 fold change is 0.144 (inactive).

For the target USP15 (UniProt Q9Y4E8), the log2 fold change is 0 (inactive).

Consider TNNC2 (UniProt P02585), for which the log2 fold change is -0.058 (inactive).

VPS52 (UniProt Q8N1B4): the log2 fold change is 0.004 (inactive).

Regarding TRAPPC6B (UniProt Q86SZ2), the log2 fold change is -0.016 (inactive).

As to WDR7 (UniProt Q9Y4E6), the log2 fold change was 0.099 (inactive).

Regarding TMEM189-UBE2V1 (UniProt I3L0A0), the log2 fold change was 0.028 (inactive).

As to TTI1 (UniProt O43156), the log2 fold change is 0.029 (inactive).

Consider WASHC2A (UniProt Q641Q2), for which the log2 fold change is -0.072 (inactive).

Turning to TSG101 (UniProt Q99816), the log2 fold change was -0.032 (inactive).

TRMT10A (UniProt Q8TBZ6): the log2 fold change was -0.015 (inactive).

Take WARS2 (UniProt Q9UGM6): the log2 fold change is -0.032 (inactive).

Consider UBE2Q1 (UniProt Q7Z7E8), for which the log2 fold change is 0.014 (inactive).

VPS53 isoform 4 (UniProt Q5VIR6): the log2 fold change is -0.083 (inactive).

Take TOM1L1 (UniProt O75674): the log2 fold change is -0.023 (inactive).

As for UBC (UniProt P0CG48), the log2 fold change was -0.054 (inactive).
